Compound activity (PubChem BioAssay)
Sampled rows, rich in hits. Any-hit rate of the full collection: about 8.2%.
ELG1 DNA repair: qHTS screen for small molecules that inhibit ELG1-dependent DNA repair in human embryonic kidney (HEK293T) cells expressing luciferase-tagged ELG1; HEK293T ELG1-luciferase reporter, luminescence, 16 h; DNA damage induced by 5-fluorouridine; Potency, µM (top dose mostly 46.1 µM), for the others: at the highest dose activity change, negative = inhibition, usual class: inhibitors; 2.3% of 330,000 active; also: % is scaled to controls: 0 for no effect and ±100 for the full control effect; nearly all actives have a fitted effect of over 55% in size
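In this reporter screen, reduction of luminescence relative to DMSO vehicle indicated activity. Compounds and 5-fluorouridine were added together to 2,000 cells per well, incubated for 16 hr at 37 °C, then developed with ONE-Glo.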
SW480 rereplic: A quantitative high throughput screen for small molecules that induce DNA re-replication in SW480 colon adenocarcinoma cells. SW480 DNA re-replication, Hoechst DNA content imaging, 48 h. Potency, µM (titrated, usually from 46.1 µM), inactives show top-dose re-replication activation, actives largely listed as activators. 1.8% of 340,000 active. AID 624297, 2012; also: % of control where 0% means no effect; nearly all actives have a fitted effect of over 55% in size
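Image-based DNA-content assay: after two days of treatment, nuclei were labelled with the DNA dye Hoechst and imaged, and hits were compounds raising the count of nuclei showing high fluorescence intensity.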
KB-3-1 tox: qHTS assay for MDR1-selective chemotherapeutics: Primary screen using the parental adenocarcinoma cell KB-3-1. KB-3-1 viability, CellTiter-Glo ATP luminescence, 72 h. Potency, µM (highest dose often 46.1 µM), usual class: cytotoxic. 1.4% of 400,000 active; also: % is scaled to controls: 0 for no effect and ±100 for the full control effect; nearly all actives have a fitted effect of over 60% in size
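Multi-concentration cytotoxicity screen in KB-3-1 cells grown in DMEM lacking phenol red with 10% FBS. After 72 h at 37 °C with compound, ATP-dependent luminescence was recorded.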
KB-V1 cytotox: qHTS assay for MDR1-selective chemotherapeutics: Primary screen using the drug-selected MDR subline cells KB-V1. 3.4% of 400,000 active. AID 1347076, 2019. Potency, µM (highest dose often 46.1 µM), hits mostly cytotoxic. KB-V1 MDR cells viability, CellTiter-Glo, 72 h; also: % is scaled to controls: 0 for no effect and ±100 for the full control effect; nearly all actives have a fitted effect of over 60% in size
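Cells of the MDR subline KB-V1 are plated, dosed with compound at multiple concentrations, and incubated 72 h at 37 degrees C; CellTiter-Glo is then added and luminescence read after 10 min.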
MCF10A rereplic: A quantitative high throughput screen for small molecules that induce DNA re-replication in MCF 10a normal breast cells. MCF 10A DNA re-replication, Hoechst nuclear intensity, 48 h. 2.9% of 350,000 active. Potency, µM (titrated, usually from 46.1 µM), without a hit: at the highest dose activity, positive = re-replication, hits mostly activators; also: % of control where 0% means no effect; nearly all actives have a fitted effect of over 50% in size
Active calls of the source: *; i = inactive; ? = inconclusive; nt = not tested or not shown; [ ] = dose if it differs, or a comment. Calls follow the shape of the dose curve; as a rule, active = well fitted curve in the direction sought with a large enough effect; inconclusive = small, poorly fitted or top-dose-only effect, or another doubt; inactive = no such curve, though single readings can be large; an effect the other way counts as inactive or inconclusive. Potency is read from the fitted curve at half-maximal effect.

SMILES	ELG1 DNA repair	SW480 rereplic	KB-3-1 tox	KB-V1 cytotox	MCF10A rereplic
Cc1ccc(Sc2ncccc2N)cc1	nt	21µM*	i	i	?
Cc1cc2[nH]c(=O)c(=O)[nH]c2cc1S(=O)(=O)N1CCN(c2cccc(C(F)(F)F)c2)CC1	2%	-11%	i	i	16µM*
Cc1nn(C)c(C(=O)Sc2cccc(Cl)c2)c1[N+](=O)[O-]	3%	?	i	i	18µM*
CC(C)CC(=O)Nc1c2c(nn1-c1cccc(Cl)c1)CS(=O)(=O)C2	-17%	6%	i	i	14%
COc1ccc(N(C(=O)Cc2cccs2)C(C(=O)NC2CCCCC2)c2cccn2C)cc1OC (stereo unspecified)	-4%	-3%	i	i	-5%
CCCC(=O)Nc1nn(CC)c2nc3ccc(C)cc3cc12	-10%	?	i	i	?
CCCCc1nc(Cl)c(C#N)c2c1CSC(C)(C)C2	10%	?	i	i	23µM*
Fc1ccc(/C=C/c2nccc3ccccc23)cc1	nt	nt	18µM*	i	nt
CCN(CC)C(=O)N1c2ccccc2C=Cc2ccccc21	0%	7%	3.7µM*	?	?
Cc1nn(CC(=O)Nc2cccc(C(F)(F)F)c2)c(=O)c2nn(-c3ccccc3)c(C)c12	nt	nt	i	i	nt
C=CCN1C(=O)c2ccc(C(=O)NCC(=O)Nc3c(C)cc(C)cc3C)cc2C1=O	1%	-14%	i	i	-1%
CCOc1ccccc1C(=O)N1CCC(n2nnc3cc(C(F)(F)F)ccc32)CC1	21µM*	7%	i	i	7%
CNS(=O)(=O)c1cn(CC(=O)Nc2cccc(C(F)(F)F)c2)cc1S(=O)(=O)NC	nt	nt	i	i	nt
COc1cccc(/C=C2\SC(=S)N(CC(=O)N(C)C3CCS(=O)(=O)C3)C2=O)c1 (stereo unspecified)	0%	?	i	i	?
O=C(Nc1ccc(S(=O)(=O)N2CCN(Cc3ccccc3)CC2)cc1)c1cnccn1	?	-3%	10µM*	2.3µM*	4%
O=C(CCC(=O)Nc1cc(C(F)(F)F)ccc1Cl)N/N=C\c1cc([N+](=O)[O-])ccc1O	?	15µM*	i	i	?
Cc1ccc(Cl)cc1N1CCN(C(=O)CSc2ccsc2[N+](=O)[O-])CC1	3%	-5%	i	5.2µM*	?
COc1cc(NC(=S)N2CCN(c3ccccn3)CC2)c(OC)cc1Cl	-16%	-69%	i	18µM*	-5%
C/C(N)=C(/C#N)C(=O)CSc1nc2ccccc2c(=O)n1-c1ccc(C)c(Cl)c1	6.5µM*	12%	i	?	24%
CC(C)c1ccc(/C=c2\sc3n(c2=O)C(N)=C(C#N)C(c2ccc(C(C)C)cc2)C=3C(N)=O)cc1 (stereo unspecified)	nt	?	?	i	1.3µM*
Cc1ccc2[nH]c(C(=O)NN=C3CCCCC3)c(-c3ccccc3)c2c1	?	?	i	?	16µM*
Oc1c(CN2CCCCC2)ccc2cccnc12	nt	5.2µM*	?	?	112%
CCOc1ccccc1NC(=O)CSc1nnnn1-c1ccccc1	-5%	-1%	i	9.2µM*	-4%
Cc1ccc(CN(C(=O)Nc2cccc(Cl)c2)c2ccccn2)cc1	nt	nt	i	i	nt
CC(=O)Nc1ccc(/C=C/c2ccccn2)cc1	nt	nt	?	i	nt
SMILES	ELG1 DNA repair	SW480 rereplic	KB-3-1 tox	KB-V1 cytotox	MCF10A rereplic
Cn1nc(C(F)(F)F)c(-c2ccc(F)cc2)c1NC(=O)c1ccco1	-20%	-4%	i	i	-2%
CC(C)NC(=O)C1(C)CSCC(=O)N1Cc1ccco1 (stereo unspecified)	nt	nt	i	i	nt
Cc1ccccc1NC(=O)CN1C(=O)NC(C)(c2ccc3c(c2)OCO3)C1=O (stereo unspecified)	16%	-3%[9.22 µM]	i	i	-3%
C=CCn1c(=O)c2ccccc2n2c(SCC(=O)Nc3sc(C(=O)N(CC)CC)c(C)c3C(=O)OCC)nnc12	21µM*	?	?	i	5%
COc1ccc(C(=O)Nc2ccc(NC(=O)c3cccc(OC)c3)cn2)cc1	-19%	7%	i	i	11%
Cc1ccc(-n2nnnc2SCC(=O)Nc2ccccc2-c2ccccc2)cc1C	?	5%	i	?	?
Cc1nc(N2CCCCC2)c2c(C)c(C(=O)Nc3ccc4c(c3)OCCO4)sc2n1	10µM*	-19%	i	i	-4%
CCOc1ccc(C(=O)CC(C(=O)O)N2CCN(Cc3ccccc3)CC2)cc1 (stereo unspecified)	29%	21%	i	i	16µM*
COc1cccc(-c2cc(C(=O)Nc3nc4ccccc4s3)c3ccccc3n2)c1	-16%	4%	i	21µM*	1%
COc1ccc2[nH]c(=O)c(CN(CCO)S(=O)(=O)c3c(C)ccc4nsnc34)cc2c1	-2%	14%	i	?	250%[0.0737 µM]
OC(Br)C(O)C(O)N1CCCc2ccccc21 (stereo unspecified)	nt	nt	i	i	nt
C=C(C)COc1ccc(-c2n[nH]c(C)c2-c2ccc(OC)c(OC)c2)c(O)c1	21µM*	25%	6.5µM*	5.8µM*	?
CC(=O)c1sc(N/N=C/c2cccc(O)c2)nc1C	?	-9%	i	i	12%
COC(=O)c1c(N)n(CCCN2CCOCC2)c2nc3ccccc3nc12	-20%	?	i	i	?
NC[C@@H]1O[C@@H](O[C@H]2[C@H](O)[C@H](O[C@@H]3O[C@H](CO)[C@@H](O)[C@H](N)[C@@H]3O)[C@@H](N)C[C@H]2N)[C@H](N)C[C@@H]1O	nt	-10%[20.6 µM]	nt	nt	0%[20.6 µM]
COc1ccc(C(=O)Nc2c(Cl)cc(Cl)cc2C(=O)NCc2ccco2)cc1	-22%	3%	i	7.3µM*	7%
CCNc1nc2c(c(=O)n(C)c(=O)n2C)n1Cc1ccc(F)cc1	nt	nt	?	i	nt
COC(=O)[C@@]12C[C@@H](CC(=O)NCCc3ccccc3OC)C(=O)N(Cc3ccco3)C1=CCC(C)(C)C2	nt	nt	i	15µM*	nt
Nc1nc2nc(-c3ccc(OCc4ccccc4)cc3)cc(C(F)(F)F)n2n1	24%	?	i	i	?
Cc1cccc(NC(=O)c2sc3nc(C)nc(N4CCOCC4)c3c2C)c1	nt	nt	i	i	nt
Cc1ccc(-n2nc(C(=O)Nc3ccc(Cl)cn3)c3c4ccccc4n(C)c3c2=O)cc1	nt	nt	i	?	nt
N#C/C(=C\C=C\c1ccccc1)C(=O)NCc1ccco1	-14%	?	i	i	?
